# IDH1 R132H inh: human IDH1 R132H inhibition. O75874. IDH1-R132H enzyme, NADPH consumption, diaphorase/resazurin fluorescence. Potency, µM (highest dose often 76.6 µM), for inactives: top-dose activity change, negative = inhibition, hits mostly inhibitors. 390,000 tested, 0.093% active. AID 602179; also: potency is read from the fitted curve at half-maximal effect; % is scaled to controls: 0 for no effect and ±100 for the full control effect; nearly all actives have a fitted effect of over 65% in size
#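 IDH1-R132H (0.5 ug/mL) preincubated 30 min with compound, then NADPH (0.016 mM) and alpha-KG (2 mM) added; 80 min at RT, pH 7.5. Remaining NADPH coupled via diaphorase/resazurin to fluorescence (540/590 nm); concentration-response curves normalized to no-enzyme control.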
# Vif-APOBEC3F blk: inhibitors of Vif-A3F interaction | Potency, µM (doses to about 46.1 µM), for inactives: at the highest dose activity, negative = active | 390,000 tested, 0.2% active | AID 602313 | HeLa A3F-eYFP + Vif (tagged APOBEC3F with the HIV-1 protein that degrades it), YFP fluorescence increase; also: potency is read from the fitted curve at half-maximal effect; % of control where 0% means no effect; nearly all actives have a fitted effect of over 65% in size
#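 HeLa cells stably expressing A3F-eYFP plus Vif, plated and incubated overnight at 37 deg C, then exposed to compounds overnight at 37 deg C. Blocked degradation read as raised yellow fluorescence (Ex 488/Em 500-530).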
# LDHA block: inhibitors of human lactate dehydrogenase A; P00338; purified LDHA, NADH/diaphorase-resazurin fluorescence; stronger effect = lower value; activity change, % (values are at about 110 or 230 µM); 480,000 tested, 0.15% active; in the data active = activity change below about -30%; inconclusive = mostly about -25% to -30%;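 also: plate controls were DMSO wells for no effect and wells without enzyme for full effect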
#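 Resorufin fluorescence (ex540/em590), read at 0 and 20 min after diaphorase/resazurin addition, reports the NADH left after a 5 min room-temperature reaction of 2 nM human LDH5 with 0.06 mM NADH and 0.2 mM pyruvate.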
# PTHR1 ag: agonists of human PTHR1 parathyroid hormone receptor; Q03431; HEK293 GP2 PTHR1 cells, GloSensor cAMP luminescence, 1 h; Potency, µM (highest dose often 115 µM), inactives show top-dose activation, usual class: activators; 410,000 tested, 0.075% active; also: potency is read from the fitted curve at half-maximal effect; nearly all actives have a fitted effect of over 55% in size
#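 HEK-293-derived GP2 cells expressing PTHR1 and a GloSensor cAMP reporter, 3,000/well, plated overnight, given luciferin plus IBMX (each 0.5 mM as added) for 1 h at 37 °C, then compound for 1 h at 37 °C. Luminescence was read after 15 min at room temperature.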
# Vif-A3G inh: Vif-A3G binding inhibition; HeLa A3G-eYFP + Vif (tagged APOBEC3G with the HIV-1 protein that degrades it), YFP fluorescence, overnight; AID 602310; Potency, µM (doses to about 46.1 µM), for the others: top-dose activity, negative = active, most hits filed as inhibitors; 410,000 tested, 0.076% active; also: potency is read from the fitted curve at half-maximal effect; % is scaled to controls: 0 for no effect and ±100 for the full control effect; nearly all actives have a fitted effect of over 60% in size
# Target sequence (Q9HC16 whole entry, looked up): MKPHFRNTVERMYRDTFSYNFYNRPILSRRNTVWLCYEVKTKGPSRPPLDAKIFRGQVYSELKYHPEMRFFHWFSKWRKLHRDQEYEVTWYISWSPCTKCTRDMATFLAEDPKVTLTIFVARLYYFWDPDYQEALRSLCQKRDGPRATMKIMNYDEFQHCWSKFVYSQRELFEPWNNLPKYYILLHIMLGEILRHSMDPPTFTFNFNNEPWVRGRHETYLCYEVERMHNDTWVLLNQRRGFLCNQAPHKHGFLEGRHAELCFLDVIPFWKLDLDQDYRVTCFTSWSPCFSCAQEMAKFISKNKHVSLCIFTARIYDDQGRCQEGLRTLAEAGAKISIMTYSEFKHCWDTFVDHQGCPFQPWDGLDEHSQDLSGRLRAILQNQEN
#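 Read-out is eYFP fluorescence (Ex 488/Em 500-530) from Vif-expressing HeLa A3G-eYFP cells; more signal means A3G escaped Vif-mediated degradation. Cells plated overnight, compound pinned in, incubated overnight at 37 deg C.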
# PINK1 modulator: modulators of PINK1 expression; PINK1 immunofluorescence, high-content cytometry, 24 h; Potency, µM (top dose mostly 76.6 µM), inactives show at the top dose activation (PINK1 increase), actives largely listed as activators; 410,000 tested, 0.2% active; active = well fitted activation curve with a large enough effect; inconclusive = small, poorly fitted or top-dose-only effect; cell line not stated here; also: potency is read from the fitted curve at half-maximal effect; % of control where 0% means no effect; nearly all actives have a fitted effect of over 65% in size
#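 Decision-based qHTS: stable cells, 24 h exposure to five compound concentrations, CCCP as control. Fixed cells stained for PINK1 plus nuclear, mitochondrial and cell markers, cytometer read.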
# An asterisk follows results filed as active; i = inactive; ? = inconclusive; nt = no result shown; [ ] = dose if it differs, or a comment. Rows were chosen to be rich in hits. Some 0.59% of all compounds tested hit in one or more screens of this group. Unless noted, calls follow the shape of the dose curve; as a rule, active = well fitted curve in the direction sought with a large enough effect; inconclusive = small, poorly fitted or top-dose-only effect, or another doubt; inactive = no such curve, though single readings can be large; an effect the other way counts as inactive or inconclusive.
SMILES,IDH1 R132H inh,Vif-APOBEC3F blk,LDHA block,PTHR1 ag,Vif-A3G inh,PINK1 modulator
CCNc1ccc(-c2nc(-c3ccncc3)no2)cc1[N+](=O)[O-],15.4%,0.8%,-6.0,-9.2%,4.0%,14.1µM*
COc1ccc(CN2CCN(Cc3c[nH]c4ccccc34)CC2)c(OC)c1,-4.2%,1.9%,-32.5*,i,0.2%,-0.8%
COc1ccc(C(=O)C(C)[n+]2ccc(C)c3ccccc32)cc1[N+](=O)[O-] (stereo not drawn),6.4%,?,-3.1,-19.5%,5.62µM*,-0.9%
CCc1noc(C)c1C(=O)Nc1ccc(C)c(C)c1,nt,nt,-0.3,nt,nt,nt
CCN1CCCC1CNC(=O)CCNc1nc(Cl)nc2nc[nH]c12 (stereo not drawn),nt,nt,8.4,nt,nt,nt
COc1ccc(CN2CCN(Cc3ccco3)CC2)cc1OC,11.6%,-10.5%,-34.3*,i,-0.7%,1.2%
CC(=O)N/N=C/c1cc(C(C)C)cc(/C=N/NC(C)=O)c1O,1.0%,31.6µM*,5.8,-2.2%,?,6.8%
O=C(Nc1ccc2oc(-c3ccccc3)nc2c1)c1ccc2c(c1)OCCO2,-2.7%,8.4%,-2.0,-71.0%[57.5 µM],-12.6%,12.6µM*
COc1cc(/C=N/O)ccc1OCC(=O)Nc1ccccc1,nt,nt,7.1,nt,nt,nt
CCOC(=O)N1CCc2c(sc(NCc3ccc(N(CC)CC)cc3)c2C(=O)Nc2cc(OC)ccc2OC)C1,-2.0%,-5.4%,18.1,39.8µM*,2.5%,0.3%
CC[C@]12c3[nH]c4cc(-c5ccco5)ccc4c3CCN1C(=O)[C@@H](CC(=O)NC/C=C(\C)CCC=C(C)C)C[C@@H]2C(=O)N1CCN(C(=O)c2ccco2)CC1,-25.2%,-0.7%,-1.1,i,0.9%,2.3%
CN1\C(=C/C=C/C=C/C=[N+](C)C)C(C)(C)c2ccccc21,46.5µM*,?,-0.7,-40.8%,?,?
C=CCn1c(SC)nc2c1c(=O)[nH]c(=O)n2C,nt,nt,-2.3,nt,nt,nt
CCCCN(CCCC)C(=O)c1ccc(N)cc1,nt,nt,1.6,nt,nt,nt
O=C(NC(NC(=O)c1ccccc1)c1ccc(Cl)cc1Cl)c1ccccc1,nt,nt,-3.5,nt,nt,nt
NNC(=S)Nc1c(F)cc(F)cc1Br,1.0%,11.2µM*,0.3,-12.9%,-0.1%,2.3%
COCCNc1ccc(-c2nc(-c3ccncc3)no2)cc1[N+](=O)[O-],-8.4%,5.4%,0.3,-13.8%,-1.6%,3.0%
COc1ccc(CCNC(=O)CSCc2cnn(-c3ccccc3)c2-n2cccc2)c(OC)c1,nt,nt,-7.6,nt,nt,nt
Cc1ccc(-c2nc(CC(=O)NCCc3ccccc3F)cs2)o1,nt,nt,-33.2*,nt,nt,nt
Cc1cc(N2C(=O)C(O)=C(C(=O)c3cc4ccccc4o3)C2c2ccc(F)cc2)no1 (stereo not drawn),nt,nt,21.9,nt,nt,nt
CCOCCCNCc1c(OCC)ccc2ccccc12,nt,nt,14.8,nt,nt,nt
O=C(NNC(=O)c1c(O)c2ccccc2[nH]c1=O)c1ccccc1,-4.0%,1.4%,1.0,-32.5%,2.7%,21.6%
N#CC1=C(S)N(c2ccc(F)cc2)C2(CCCCC2)NC1=O,1.7%,11.2µM*,-7.0,i,8.7%,2.6%
Cc1nc(-c2ccncc2)[nH]c(=O)c1CC(=O)N(C)C(C)CC(C)C (stereo not drawn),nt,nt,5.7,nt,nt,nt
O=C(O)C12CC3C4C5CC(C6C5C3C61)C42 (stereo not drawn),nt,nt,-12.2,nt,nt,nt
O=C(N/N=C/c1cccc(F)c1)c1c(O)c2ccccc2[nH]c1=O,3.5%,-16.6%,0.1,-26.5%,0.0%,2.82µM*

# High-throughput results: PubChem BioAssay, National Center for Advancing Translational Sciences (NCATS)
